Experimental data as given in PubChem BioAssay (NCATS).
Records with an inconclusive call do not appear. A call without a number means that no potency is given here. Unmarked numbers belong to inactive results. Activity calls are given as the source filed them. Calls come from the whole dose curve; as a rule, active = well fitted curve in the direction sought with a large enough effect; inconclusive = small, poorly fitted or top-dose-only effect, or another doubt; inactive = no such curve, though single readings can be large; an effect the other way counts as inactive or inconclusive.

How the values were obtained:
NIH3T3 = assay: qHTS assay to identify novel small-molecules to repurpose for Merkel cell carcinoma treatment (AID 1296009); conditions: MCC and control cell lines, CellTiter-Glo viability, 72 h; at 44.8 µM (top of the series) unless noted; note: nearly all actives have a fitted effect of over 60% in size
Method in brief: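 Luminescence from CellTiter-Glo, read 10 min after addition at room temperature, reported viability following a 72 hr, 37 degree celsius treatment with NPC or MIPE compounds in titration; values normalized to plate controls.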

C33A = assay: Primary qHTS to identify gynecologic anti-cancer compounds using libraries of approved drugs and bioactive compounds (AID 1345084); conditions: Gynecologic cancer cell panel viability, ATPlite luminescence, 48 h; series mostly up to 57.5 µM; note: nearly all actives have a fitted effect of over 55% in size; note: potency is the fitted concentration of half-maximal effect
Method in brief: (§1)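 Cells, 1,000 per well, were allowed to settle for 16 h at 37 C before compound addition. Five concentrations were tested for 48 h, and viability was read by ATPlite luminescence after 15 min at room temperature.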

CAOV3 = assay: as above; conditions: Gynecologic cancer cell panel viability, ATPlite luminescence, 48 h; series mostly up to 57.5 µM
Method in brief: as §1

CASKI = assay: as above; conditions: Gynecologic cancer cell panel viability, ATPlite luminescence, 48 h; series mostly up to 57.5 µM
Method in brief: as §1

Es-2 = assay: as above; conditions: Gynecologic cancer cell panel viability, ATPlite luminescence, 48 h; series mostly up to 57.5 µM
Method in brief: as §1

HeLa = assay: as above; conditions: Gynecologic cancer cell panel viability, ATPlite luminescence, 48 h; series mostly up to 57.5 µM
Method in brief: as §1

Hek293T = assay: as above; conditions: Gynecologic cancer cell panel viability, ATPlite luminescence, 48 h, control line for the selectivity index; series mostly up to 57.5 µM
Method in brief: as §1

JEG-3 = assay: as above; conditions: Gynecologic cancer cell panel viability, ATPlite luminescence, 48 h; series mostly up to 57.5 µM
Method in brief: as §1

OV90 = assay: as above; conditions: Gynecologic cancer cell panel viability, ATPlite luminescence, 48 h; series mostly up to 57.5 µM
Method in brief: as §1

PA-1 = assay: as above; conditions: Gynecologic cancer cell panel viability, ATPlite luminescence, 48 h; series mostly up to 57.5 µM
Method in brief: as §1

SKOV3 = assay: as above; conditions: Gynecologic cancer cell panel viability, ATPlite luminescence, 48 h; series mostly up to 57.5 µM
Method in brief: as §1

Tov-21-G = assay: as above; conditions: Gynecologic cancer cell panel viability, ATPlite luminescence, 48 h; series mostly up to 57.5 µM
Method in brief: as §1

Tov112D = assay: as above; conditions: Gynecologic cancer cell panel viability, ATPlite luminescence, 48 h; series mostly up to 57.5 µM
Method in brief: as §1

Q: Which results are given for `CN1CCN(C(=O)c2cc3cc(Cl)ccc3[nH]2)CC1`?
A: outcome (NIH3T3): inactive; Potency (C33A): inactive; Potency (CAOV3): inactive; outcome (CASKI): inactive; Potency (Es-2): inactive; Potency (HeLa): inactive; Potency (Hek293T): inactive; Potency (JEG-3): inactive; Potency (OV90): inactive; Potency (PA-1): inactive; Potency (SKOV3): inactive; Potency (Tov-21-G): inactive; Potency (Tov112D): inactive

Q: What does the source list for `CC1C(=O)OCC2=CC[N+]3([O-])CCC(OC(=O)C(C)(O)C1(C)O)C23` (stereo not drawn)?
A: outcome (NIH3T3): inactive; Potency (C33A): inactive; Potency (CAOV3): inactive; outcome (CASKI): inactive; Potency (Es-2): inactive; Potency (HeLa): inactive; Potency (Hek293T): inactive; Potency (JEG-3): inactive; Potency (OV90): inactive; Potency (PA-1): inactive; Potency (SKOV3): inactive; Potency (Tov-21-G): inactive; Potency (Tov112D): inactive

Q: `Nc1c(-c2ccccc2)nc(Cl)c2c(O)n[nH]c(=O)c12` was tested. Which outcome (NIH3T3) did it give?
A: inactive

Q: What about the Potency (C33A) of the same compound?
A: inactive

Q: And the Potency (CAOV3)?
A: inactive

Q: And the outcome (CASKI)?
A: inactive

Q: What about the Potency (Es-2) of the same compound?
A: inactive

Q: And the Potency (HeLa)?
A: inactive

Q: What about the Potency (Hek293T) of the same compound?
A: inactive

Q: And the Potency (JEG-3)?
A: inactive

Q: What about the Potency (OV90) of the same compound?
A: inactive

Q: What about the Potency (PA-1) of the same compound?
A: inactive

Q: What about the Potency (Tov-21-G) of the same compound?
A: inactive

Q: What about the Potency (Tov112D) of the same compound?
A: inactive

Q: What does the source list for `CC(C)(O)C1CC=C(C(=O)OC[C@H]2O[C@@H](Oc3cc(C(=O)O)cc(O)c3O)[C@H](O)[C@@H](O)[C@@H]2O)CC1` (stereo partly drawn)?
A: outcome (NIH3T3): inactive [at 17.4 µM]; Potency (C33A): inactive; Potency (CAOV3): inactive; outcome (CASKI): inactive; Potency (Es-2): inactive; Potency (HeLa): inactive; Potency (Hek293T): inactive; Potency (JEG-3): inactive; Potency (OV90): inactive; Potency (PA-1): inactive; Potency (Tov-21-G): inactive; Potency (Tov112D): inactive

Q: Which results are given for `CC1OC(O[C@@H]2[C@H](O)[C@@H](OC3OC(CO)C(O)C(O)C3O)[C@H](OC(=O)[C@]34CCC(C)(C)C[C@H]3C3=CCC5[C@@]6(C)CC[C@H](O[C@@H]7O[C@H](C(=O)O)[C@@H](O)[C@H](O[C@@H]8OC[C@@H](O)[C@H](O)[C@H]8O)[C@H]7O[C@@H]7O[C@H](CO)[C@H](O)[C@H](O)[C@H]7O)[C@@](C)(C=O)C6CC[C@@]5(C)[C@]3(C)C[C@H]4O)O[C@@H]2C)C(O)C(O)C1OC1OCC(O)C(O)C1O` (stereo partly drawn)?
A: outcome (NIH3T3): inactive [at 4.96 µM]; activity change, negative = cytotoxicity (C33A): 2.44% [at 6.55 µM]; activity change, negative = cytotoxicity (CAOV3): 8.46% [at 6.55 µM]; activity change, negative = cytotoxicity (CASKI): 4.43% [at 6.55 µM]; activity change, negative = cytotoxicity (Es-2): -4.12% [at 6.55 µM]; activity change, negative = cytotoxicity (HeLa): 23.9% [at 6.55 µM]; activity change, negative = cytotoxicity (Hek293T): 0.666% [at 6.55 µM]; activity change, negative = cytotoxicity (JEG-3): 2.9% [at 6.55 µM]; activity change, negative = cytotoxicity (OV90): -6.72% [at 6.55 µM]; activity change, negative = cytotoxicity (PA-1): 8.3% [at 6.55 µM]; activity change, negative = cytotoxicity (Tov-21-G): -1.56% [at 6.55 µM]; activity change, negative = cytotoxicity (Tov112D): 1.65% [at 6.55 µM]

Q: What does the source list for `COc1cc(C(=O)OC[C@H]2O[C@@H](OC(C)(C)C(=O)O)[C@H](O)[C@@H](O)[C@@H]2O)cc(OC)c1O`?
A: outcome (NIH3T3): inactive [at 17.4 µM]; Potency (C33A): inactive; Potency (CAOV3): inactive; outcome (CASKI): inactive; Potency (Es-2): inactive; Potency (HeLa): inactive; Potency (Hek293T): inactive; Potency (JEG-3): inactive; Potency (OV90): inactive; Potency (PA-1): inactive; Potency (Tov-21-G): inactive; Potency (Tov112D): inactive

Q: For `CC/C=C\[C@H](O)[C@H](O)C1=C(C)C(=O)[C@]2(O1)C(=O)N[C@@](O)(C(=O)c1ccccc1)[C@@H]2O`, which outcome (NIH3T3) is on record?
A: inactive [at 17.4 µM]

Q: What about the Potency (C33A) of the same compound?
A: inactive

Q: And the Potency (CAOV3)?
A: inactive

Q: What about the outcome (CASKI) of the same compound?
A: inactive

Q: And the Potency (Es-2)?
A: inactive

Q: And the Potency (HeLa)?
A: inactive

Q: And the Potency (Hek293T)?
A: inactive

Q: And the Potency (JEG-3)?
A: inactive

Q: What about the Potency (OV90) of the same compound?
A: inactive

Q: What about the Potency (PA-1) of the same compound?
A: inactive

Q: And the Potency (SKOV3)?
A: inactive

Q: And the Potency (Tov-21-G)?
A: inactive

Q: What about the Potency (Tov112D) of the same compound?
A: inactive

Q: Which results are given for `Cc1occc1C(=O)n1ccnc1`?
A: outcome (NIH3T3): inactive; Potency (C33A): inactive; Potency (CAOV3): inactive; outcome (CASKI): inactive; Potency (Es-2): inactive; Potency (HeLa): inactive; Potency (Hek293T): inactive; Potency (JEG-3): inactive; Potency (OV90): inactive; Potency (PA-1): inactive; Potency (Tov-21-G): inactive; Potency (Tov112D): inactive

Q: `C=C1CC[C@@]2(OC1)O[C@H]1CC3[C@@H]4CC=C5C[C@@H](O)C[C@@H](O[C@@H]6OC[C@H](O)[C@H](O)[C@H]6O[C@@H]6O[C@@H](C)[C@H](O)[C@@H](O)[C@H]6O)[C@]5(C)C4CC[C@]3(C)[C@H]1[C@@H]2C` (stereo partly drawn) was tested. Which outcome (NIH3T3) did it give?
A: inactive [at 17.4 µM]

Q: What about the Potency (C33A) of the same compound?
A: inactive

Q: And the Potency (CAOV3)?
A: inactive

Q: And the outcome (CASKI)?
A: inactive

Q: What about the Potency (Es-2) of the same compound?
A: inactive

Q: What about the Potency (HeLa) of the same compound?
A: inactive

Q: What about the Potency (Hek293T) of the same compound?
A: inactive

Q: And the Potency (JEG-3)?
A: inactive

Q: And the Potency (OV90)?
A: inactive

Q: What about the Potency (PA-1) of the same compound?
A: inactive

Q: What about the Potency (SKOV3) of the same compound?
A: inactive

Q: And the Potency (Tov-21-G)?
A: inactive

Q: And the Potency (Tov112D)?
A: inactive

Q: What does the source list for `CC(C)NC(=O)c1ccc(C#Cc2ccncc2)cn1`?
A: outcome (NIH3T3): inactive; Potency (C33A): inactive; Potency (CAOV3): inactive; outcome (CASKI): inactive; Potency (Es-2): inactive; Potency (HeLa): inactive; Potency (Hek293T): inactive; Potency (JEG-3): inactive; Potency (OV90): inactive; Potency (PA-1): inactive; Potency (SKOV3): inactive; Potency (Tov-21-G): inactive; Potency (Tov112D): inactive

Q: For `Cn1cc(-c2c[nH]c3ncnc(N4CCOCC4)c23)cn1`, which outcome (NIH3T3) is on record?
A: inactive

Q: And the Potency (C33A)?
A: inactive

Q: What about the Potency (CAOV3) of the same compound?
A: inactive

Q: And the outcome (CASKI)?
A: inactive

Q: And the Potency (Es-2)?
A: inactive

Q: What about the Potency (HeLa) of the same compound?
A: inactive

Q: And the Potency (Hek293T)?
A: inactive

Q: What about the Potency (JEG-3) of the same compound?
A: inactive

Q: What about the Potency (OV90) of the same compound?
A: inactive

Q: What about the Potency (PA-1) of the same compound?
A: inactive

Q: What about the Potency (Tov-21-G) of the same compound?
A: inactive

Q: What about the Potency (Tov112D) of the same compound?
A: inactive

Q: With `CC1(C)CC(NC(=O)C(=O)Nc2ccc(Cl)cc2)CC(C)(C)N1` as the compound, how does the outcome (NIH3T3) read?
A: inactive

Q: And the Potency (C33A)?
A: inactive

Q: What about the Potency (CAOV3) of the same compound?
A: inactive

Q: And the outcome (CASKI)?
A: inactive

Q: What about the Potency (Es-2) of the same compound?
A: inactive

Q: And the Potency (HeLa)?
A: inactive

Q: What about the Potency (Hek293T) of the same compound?
A: inactive

Q: And the Potency (JEG-3)?
A: inactive

Q: What about the Potency (OV90) of the same compound?
A: inactive

Q: What about the Potency (PA-1) of the same compound?
A: inactive

Q: What about the Potency (Tov-21-G) of the same compound?
A: inactive

Q: What about the Potency (Tov112D) of the same compound?
A: inactive

Q: How did the outcome (NIH3T3) turn out when `O=C(C[C@@H]1C(C(=O)O)=CO[C@@H](O[C@@H]2O[C@H](CO)[C@@H](O)[C@H](O)[C@H]2O)/C1=C\CO)OCCc1ccc(O)c(O)c1` was run?
A: inactive [at 17.4 µM]

Q: And the Potency (C33A)?
A: inactive

Q: What about the Potency (CAOV3) of the same compound?
A: inactive

Q: And the outcome (CASKI)?
A: inactive

Q: And the Potency (Es-2)?
A: inactive

Q: And the Potency (HeLa)?
A: inactive

Q: And the Potency (Hek293T)?
A: inactive

Q: And the Potency (JEG-3)?
A: inactive

Q: And the Potency (OV90)?
A: inactive

Q: What about the Potency (PA-1) of the same compound?
A: inactive

Q: And the Potency (Tov-21-G)?
A: inactive

Q: What about the Potency (Tov112D) of the same compound?
A: inactive

Q: What does the source list for `C#CCCCn1cc(-c2cccc3c2N[C@@H](C)CC(=O)N3)cn1`?
A: outcome (NIH3T3): inactive; Potency (C33A): inactive; Potency (CAOV3): inactive; outcome (CASKI): inactive; Potency (Es-2): inactive; Potency (HeLa): 28.2 µM (active); Potency (Hek293T): inactive; Potency (JEG-3): inactive; Potency (OV90): inactive; Potency (PA-1): inactive; Potency (Tov-21-G): inactive; Potency (Tov112D): inactive
